# Results from PubChem BioAssay (NCI).
# Several values for one entry are separate records, joined by “and”; a condition that tells them apart may be missing. Identical values can stand only once. The panel holds about 83,000 compounds, 20% with a hit somewhere; the sample as a whole holds those more often.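 Values shown are percent growth following 48 h exposure of cells in 96-well plates to a single concentration of compound; below 10 was considered active.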 Activity calls are given as the source filed them.
# Assays:
# Assay in all cases: NCI-60 one-dose screen, 48 h (100 = growth as untreated, 0 = no growth, -100 = all killed)
# Conditions in all cases: 10 µM unless noted
# [1] = system: SK-MEL-2 melanoma
# [2] = system: EKVX NSCLC
# [3] = system: SN12C renal
# [4] = system: UO-31 renal
# [5] = system: TK-10 renal
# [6] = system: ACHN renal
# [7] = system: CAKI-1 renal
# [8] = system: A498 renal
# [9] = system: CCRF-CEM leukemia
# [10] = system: MOLT-4 leukemia
Compound,growth [1],growth [2],growth [3],growth [4],growth [5],growth [6],growth [7],growth [8],growth [9],growth [10]
O=C1OCC2=C1C(c1cccc([N+](=O)[O-])c1)c1cc3c(cc1N2CCO)CCC3 (configuration not stated),17.7% (inactive),36.8% (inactive),36.3% (inactive),39% (inactive),60.1% (inactive),27.5% (inactive),31% (inactive),-5.04% (active),7.25% (active),14% (inactive)
CN1C(=O)N(C)C2(c3ccccc3)N(CC(=O)Nc3ccccc3O)C(=O)NC12c1ccccc1 (configuration not stated),111% (inactive),102% (inactive),103% (inactive),74.6% (inactive),93.9% (inactive),102% (inactive),74.1% (inactive),121% (inactive),111% (inactive),102% (inactive)
CCCN1C(=O)/C(=c2\sc3n(c2=O)C2C(NN=3)N(CC)C(=O)N2CC)c2ccccc21 (configuration not stated),55% (inactive),52.4% (inactive),23.1% (inactive),33.6% (inactive),73.9% (inactive),33.1% (inactive),33.8% (inactive),5.22% (active),13.6% (inactive),19.1% (inactive)
CCNC(=S)n1nc(SC)c(C(=O)OCC)c1N,105% (inactive),101% (inactive),97.6% (inactive),77.8% (inactive),106% (inactive),96.7% (inactive),86.7% (inactive),97.5% (inactive),106% (inactive),81.3% (inactive)
CCN(CC)CCOc1ccc(/C(=C(\Cl)c2ccccc2)c2ccccc2)cc1,7.89% (active),47.7% (inactive) and 87.7% (inactive),54.8% (inactive) and 75.6% (inactive),24% (inactive) and 66.4% (inactive),111% (inactive),52.8% (inactive) and 81.3% (inactive),41.3% (inactive) and 69.9% (inactive),77.1% (inactive),28% (inactive) and 89% (inactive),36.8% (inactive) and 91.6% (inactive)
CCN(CC)CCCN1C(=O)c2c(c(C)c3c(oc4cc(OC)ccc43)c2C)C1=O,112% (inactive),99.3% (inactive),89.1% (inactive),67.4% (inactive),112% (inactive),63.1% (inactive),93.2% (inactive),97.7% (inactive),61% (inactive),93.9% (inactive)
O=C(Nc1ccc2ncsc2c1)c1csc(Nc2ccc3[nH]ncc3c2)n1,50.6% (inactive),58.6% (inactive),49.9% (inactive),50.3% (inactive),55.2% (inactive),50.5% (inactive),30.3% (inactive),36.8% (inactive),23% (inactive),49.8% (inactive)
COC1/C=C/OC2(C)Oc3c(C)c(O)c4c(O)c(c(C=NOC(c5ccccc5)c5ccccc5)c(O)c4c3C2=O)NC(=O)/C(C)=C/C=C/C(C)C(O)C(C)C(O)C(C)C(OC(C)=O)C1C (configuration not stated),-24.9% (active),20.4% (inactive),17.3% (inactive),27.2% (inactive),30.9% (inactive),20.3% (inactive),14% (inactive),58.5% (inactive),13.5% (inactive),5.43% (active)
CN1CCCc2cc(/C=C3\SC(=S)N(C(Cc4ccc(O)cc4)C(=O)O)C3=O)ccc21 (configuration not stated),103% (inactive),91.6% (inactive),93.3% (inactive),79.7% (inactive),102% (inactive),103% (inactive),89% (inactive),87.8% (inactive),106% (inactive),103% (inactive)
CCOc1ccccc1NC(=O)c1cc2ccccc2cc1O,37.4% (inactive),75% (inactive),42.8% (inactive),23.7% (inactive),50.6% (inactive),29.3% (inactive),45.7% (inactive),32.7% (inactive),32.4% (inactive),44.6% (inactive)
COc1ccccc1/C=C/C(=O)/C=C/c1ccccc1OC,2.6% (active) and 1.3% (active),12.6% (inactive),-27.2% (active) and -3.57% (active),-89.9% (active) and -54.9% (active),-11.8% (active) and 0.143% (active),-62.5% (active) and -84.2% (active),17.5% (inactive) and 4.88% (active),-48.3% (active) and 22.8% (inactive),15.5% (inactive) and 6.56% (active),14.8% (inactive) and 12.1% (inactive)
CCCCCO/N=C\c1c2c(O)c3c(O)c(C)c4c(c3c1O)C(=O)C(C)(O/C=C\C(OC)C(C)C(OC(C)=O)C(C)C(O)C(C)C(O)C(C)/C=C\C=C(\C)C(=O)N2)O4 (configuration not stated),-37.7% (active),27.3% (inactive),27.6% (inactive),17.8% (inactive),38% (inactive),29.6% (inactive),14.9% (inactive),62.9% (inactive),18.6% (inactive),14.4% (inactive)
Clc1cccc(Nc2ncnc3ccc(-c4cncc(-n5cnnn5)c4)cc23)c1,106% (inactive),26.6% (inactive),75% (inactive),32.1% (inactive),7.65% (active),28.9% (inactive),,-7.13% (active),75.2% (inactive),58.9% (inactive)
Cc1nc2cccc(NCCCCC(=O)NO)c2c(=O)n1-c1ccccc1,55.9% (inactive),63.8% (inactive),69.8% (inactive),56.6% (inactive),37.1% (inactive),54.3% (inactive),,48.5% (inactive),25.3% (inactive),25.1% (inactive)
O=C(NNC(=S)Nc1ccccc1)c1ccncc1,94.3% (inactive),117% (inactive),109% (inactive),84% (inactive),102% (inactive),103% (inactive),133% (inactive),124% (inactive),93.7% (inactive),104% (inactive)
N#CC1C(=O)c2ccccc2C1c1ccccc1 (configuration not stated),103% (inactive),103% (inactive),101% (inactive) and 98.5% (inactive),74% (inactive) and 84.6% (inactive),109% (inactive) and 106% (inactive),108% (inactive) and 103% (inactive),92.2% (inactive) and 93.6% (inactive),128% (inactive) and 99.1% (inactive),98.2% (inactive) and 94.2% (inactive),80.4% (inactive) and 83.3% (inactive)
[Cu+].[NH-][C@H]1C[N-]C(=O)[C@H]([C@H]2CCN=C(N)N2)[N-]C(=O)/C(=C\NC(N)=O)[N-]C(=O)[C@H](CNC(=O)C[C@@H](N)CCCN)[N-]C(=O)[C@H](CO)[N-]C1=O,108% (inactive),109% (inactive),103% (inactive),86.8% (inactive),98.1% (inactive),108% (inactive),87.8% (inactive),85.7% (inactive),99.9% (inactive),102% (inactive)
COc1ccccc1/C=C1\COc2ccc(O)cc2C1=O,93.5% (inactive),102% (inactive),72% (inactive),74.6% (inactive),93.3% (inactive),57.8% (inactive),68.1% (inactive),109% (inactive),6.4% (active),21% (inactive)
COc1cc(NC2CCCCC2O)c2nc(-c3ccc(Cl)cc3)ccc2c1 (configuration not stated),91.5% (inactive) and 80.4% (inactive),78.3% (inactive) and 94.4% (inactive),80.1% (inactive) and 103% (inactive),71.1% (inactive) and 86.8% (inactive),82.2% (inactive) and 125% (inactive),84.4% (inactive) and 87.5% (inactive),46.9% (inactive) and 61.3% (inactive),101% (inactive),53.7% (inactive) and 40.2% (inactive),33.4% (inactive)
O=C1C(Nc2ccc(Cl)cc2)=C(I)C(=O)c2ncccc21,70% (inactive),62.2% (inactive),-22.1% (active),-51% (active),47.5% (inactive),-98.8% (active),-17% (active),99.6% (inactive),6.74% (active),-1.19% (active)
COc1ccc(/C=C(\C#N)c2cc3ccccc3[nH]2)cc1,26.2% (inactive),45.3% (inactive),42.2% (inactive),46.9% (inactive),53.6% (inactive),56.5% (inactive),33.9% (inactive),32.1% (inactive),13.5% (inactive),24.4% (inactive)
O=C(/C=C\c1ccc(Cl)c(Cl)c1)c1ccccc1,119% (inactive) and 109% (inactive),89.3% (inactive),96.1% (inactive) and 104% (inactive),72.2% (inactive) and 84.2% (inactive),80.6% (inactive) and 103% (inactive),95.2% (inactive) and 105% (inactive),96.7% (inactive) and 89.5% (inactive),74.1% (inactive) and 77.3% (inactive),45.5% (inactive) and 91.1% (inactive),77.4% (inactive) and 103% (inactive)
Clc1ccc(CNc2ccc3nc(CCC4CCCCC4)[nH]c3c2)cc1,85.6% (inactive),75.6% (inactive),59.1% (inactive),29.9% (inactive),83.6% (inactive),76.6% (inactive),,45.8% (inactive),41.4% (inactive),39.1% (inactive)
